From publication PMC10726135, “HNF4α isoforms regulate the circadian balance between carbohydrate and lipid metabolism in the liver” come the findings set out here.

In all, about 18,000 sequences were measured (“log2 normalized intensity”: median about 0.39, highest 2% from about 6.6 on). Only a selection was taken, and the highest values are over-represented in it overall.

In the assay the target is T1, HNF4alpha2 (COS-7 nuclear extract) (Homo sapiens, UniProt P41235 1-474).
T1 sequence: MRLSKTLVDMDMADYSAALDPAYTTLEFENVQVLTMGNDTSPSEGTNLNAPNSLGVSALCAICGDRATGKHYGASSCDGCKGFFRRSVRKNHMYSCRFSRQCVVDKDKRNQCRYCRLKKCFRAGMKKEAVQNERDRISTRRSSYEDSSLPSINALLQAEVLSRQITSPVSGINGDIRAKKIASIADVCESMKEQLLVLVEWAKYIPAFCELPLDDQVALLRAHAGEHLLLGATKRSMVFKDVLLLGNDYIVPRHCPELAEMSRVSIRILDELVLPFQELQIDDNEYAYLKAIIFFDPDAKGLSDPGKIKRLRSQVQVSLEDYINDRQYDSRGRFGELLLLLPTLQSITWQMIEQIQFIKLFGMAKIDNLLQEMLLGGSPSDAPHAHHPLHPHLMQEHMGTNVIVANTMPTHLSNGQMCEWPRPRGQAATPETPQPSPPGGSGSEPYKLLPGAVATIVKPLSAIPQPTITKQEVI
Nature of the assay: protein-binding microarray; COS-7 nuclear extract on double-stranded Agilent 4x180k PBM; binding buffer, salt, pH and temperature not given in the material; high values mean tight binding. The following applies: chain copies: 2; label: 3' end of strand 1 on the slide; dsDNA, one strand shown. In outline:
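Using CaPO4, COS-7 cells were transiently transfected with a human HNF4α isoform expression vector, and their nuclear extracts were applied to a custom Agilent SurePrint G3 4x180k double-stranded oligonucleotide array (~60 nt; ~44,000 test sequences in quadruplicate). Bound HNF4α was imaged at 2-µm resolution with an Agilent G2565CA scanner. Agilent software supplied the background-corrected, normalized gProcessedSignal that serves as the binding signal.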
Regarding “ACAGATGTAGACATTGGAATGCGGGCTCCAGCCTAGGGAGATTAGAGTATCGGTCGA”, the binding signal was -0.394 log2 normalized intensity. To “TGCGTGTTATCTATGGAACATGGACTTTGAGCCTAGGGAGATTAGAGTATCGGTCGA” belongs 8.74 log2 normalized intensity.

Regarding “AGGGAATTTCTAGGTTTGATCTTTGCCCTAGCCTAGGGAGATTAGAGTATCGGTCGA”, the binding signal worked out at 6.85 log2 normalized intensity.

As for “GTTACCTTGGGGTCAAAGTACATCCCCTAAGCCTAGGGAGATTAGAGTATCGGTCGA”, the binding signal came to 6.4 log2 normalized intensity.

With “AAAAGGATGCTAGGTTTGTGAGTCCAAAGGGCCTAGGGAGATTAGAGTATCGGTCGA”, the binding signal is 4.16 log2 normalized intensity.

As to “CCTAAATCTAAGCTGGACTTTGAACTTCATGCCTAGGGAGATTAGAGTATCGGTCGA”, the binding signal came out at 8.99 log2 normalized intensity.

As for “GTCCGGCAGAGCTATGGAATTTTGGCCTTTGCCTAGGGAGATTAGAGTATCGGTCGA”, the binding signal is 3.22 log2 normalized intensity. With “ATTTTCCCACTTGTATGTCCAAGGGTCACTGCCTAGGGAGATTAGAGTATCGGTCGA”, the binding signal was 4.44 log2 normalized intensity. The value for “GGTGACCCCTCAGTTTTTCTCTTTTGACCTGCCTAGGGAGATTAGAGTATCGGTCGA” was 4.09 log2 normalized intensity. The value for “CTTTGGACTTTTGAACTAAGGCTGGAATGAGCCTAGGGAGATTAGAGTATCGGTCGA” was 2.92 log2 normalized intensity.

With “GGAATGTTGCTGTGCTGCCCTCTTGTGGCCGCCTAGGGAGATTAGAGTATCGGTCGA”, the binding signal came out at 1.66 log2 normalized intensity.

With “CACTGAGATAAAAATGGCCAAAGGTTGCCAGCCTAGGGAGATTAGAGTATCGGTCGA”, the binding signal stood at 2.09 log2 normalized intensity.

In the case of “GGCGGCTAGTGTACAGGTGACCTTTGGAATGCCTAGGGAGATTAGAGTATCGGTCGA”, the binding signal turned out to be 8.95 log2 normalized intensity. In the case of “AGGGTTCAAACTCCAGCTCTGATACTTTCTGCCTAGGGAGATTAGAGTATCGGTCGA”, the binding signal turned out to be 3.12 log2 normalized intensity. To “CCTCCTGCCCTATGTCCTCCAGCTCTTGGGGCCTAGGGAGATTAGAGTATCGGTCGA” belongs 1.53 log2 normalized intensity; to “TGCTTTCTTATCTGGGGGCCATTCCTCTATGCCTAGGGAGATTAGAGTATCGGTCGA”, 1.1 log2 normalized intensity; to “TCCTGGAACTCTGACCTTTGCCCCCAGCCTGCCTAGGGAGATTAGAGTATCGGTCGA”, 9.67 log2 normalized intensity. As to “CTTGTCCAACTCCCCTCCCAAGGCAGCAATGCCTAGGGAGATTAGAGTATCGGTCGA”, the binding signal turned out to be 4 log2 normalized intensity. As for “CACCTGTGTCAACATGGACTTTGTTGTTTGGCCTAGGGAGATTAGAGTATCGGTCGA”, the binding signal amounted to 4.33 log2 normalized intensity. To “CGGTGAGGGATTGTTTAGGTACAAAGTCCAGCCTAGGGAGATTAGAGTATCGGTCGA” belongs 8.35 log2 normalized intensity.

As for “ACAGAAGAAGGAAAAGGCCTGACCTTTGCCGCCTAGGGAGATTAGAGTATCGGTCGA”, the binding signal came to 4.61 log2 normalized intensity. To “GAGTGACCTGGTATTGCAAGTATTTCACCCGCCTAGGGAGATTAGAGTATCGGTCGA” belongs 1.57 log2 normalized intensity; to “TGCTGGAGATGAGGCTCAGACCTGACCTTTGCCTAGGGAGATTAGAGTATCGGTCGA”, 6.49 log2 normalized intensity. “ATGGTCAGTGTTGATAAGAAAGCTGCAGTCGCCTAGGGAGATTAGAGTATCGGTCGA”: the binding signal came to 0.747 log2 normalized intensity. As to “CTAAAAACATTGTGGAGCTCATGTAAGGTCGCCTAGGGAGATTAGAGTATCGGTCGA”, the binding signal was 1.62 log2 normalized intensity. The value for “CCTTTTTGGAATGTGTTTGCATGACTCATAGCCTAGGGAGATTAGAGTATCGGTCGA” was 1.77 log2 normalized intensity. For the sequence “TCATCTTCAAAGCCAGCAATGGCAGGTCCAGCCTAGGGAGATTAGAGTATCGGTCGA”, the binding signal was determined as 1.41 log2 normalized intensity. To “TAGGAGACTGTCTTAGGAAAGAACAGGTCAGCCTAGGGAGATTAGAGTATCGGTCGA” belongs 1.14 log2 normalized intensity; to “CCCGGCAGCCCTGCTCCCCGCCTTGGCCTCGCCTAGGGAGATTAGAGTATCGGTCGA”, 1.56 log2 normalized intensity. On to “CACCAGAAAAATGTACATGTGCAAAAGCACGCCTAGGGAGATTAGAGTATCGGTCGA”, for which the binding signal was 0.628 log2 normalized intensity. The value for “GGCACAGTAACCTGACCCCCAGTGGAATGTGCCTAGGGAGATTAGAGTATCGGTCGA” was 3.32 log2 normalized intensity. To “GAATAATCCCCTCCTGGACTTTGGTCTCATGCCTAGGGAGATTAGAGTATCGGTCGA” belongs 7.15 log2 normalized intensity; to “TAAAACCATGCAAATTGCTGACTTTCTGTGGCCTAGGGAGATTAGAGTATCGGTCGA”, -0.773 log2 normalized intensity. Take “AAAGTCCATATTCTTTGTTTGGATGCCAAAGCCTAGGGAGATTAGAGTATCGGTCGA”: the binding signal stood at 1.58 log2 normalized intensity.

In the case of “TCTCTCTCTCTTTCTTCCCCCACTCCAAGTGCCTAGGGAGATTAGAGTATCGGTCGA”, the binding signal was 5.09 log2 normalized intensity. The value for “GCAGTTCCTGATCTTTGACCTGGAGCATGAGCCTAGGGAGATTAGAGTATCGGTCGA” was 4.61 log2 normalized intensity; that for “TTTCAAGAATGGAGAAAACAACATTCCTTGGCCTAGGGAGATTAGAGTATCGGTCGA” was -0.213 log2 normalized intensity; that for “CCTTGCCCCACCCCCCACCCCAGAAGTATGGCCTAGGGAGATTAGAGTATCGGTCGA” was 6.2 log2 normalized intensity. The value for “AAGCAATGGCTACCAAGGAGTGGACTGTTCGCCTAGGGAGATTAGAGTATCGGTCGA” was 1.7 log2 normalized intensity; that for “CTCTGCAGAGGCTTCCTCTTTGGTGCAAAGGCCTAGGGAGATTAGAGTATCGGTCGA” was -0.855 log2 normalized intensity; that for “AAGGCTTTGAAGTCTGGTGGCAAGTACCCTGCCTAGGGAGATTAGAGTATCGGTCGA” was -0.842 log2 normalized intensity. The value for “TTTTTTTTTTGAGATGGAATCTTGCCCTGTGCCTAGGGAGATTAGAGTATCGGTCGA” was 3.18 log2 normalized intensity; that for “CTTTGAGAAAGCAAAGTCCCTGGGGACAGGGCCTAGGGAGATTAGAGTATCGGTCGA” was -0.0595 log2 normalized intensity.
